This is one part of a sample in which hits are shown more often than they occur.
PglD DTNB: inhibitors of Campylobacter jejuni PglD acetyltransferase | purified PglD enzyme, DTNB colorimetric CoA detection | inhibition, % at 12.5 µM | hit rate 0.098% among 360,000 | AID 602405; in the data active = inhibition above about 16%, passing the limit was not always enough
ARNT TACC3 PPI: ARNT/TACC3 interaction disruption | AID 623870 | inhibition, % at 9.99 µM | AlphaScreen His-ARNT PAS-B/GST-TACC3 binding, luminescence; TACC3 fragment carries E629A point mutation | Q9Y6A5 | hit rate 0.66% among 390,000;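 active = mean inhibition of replicates at least 50% and at least half of replicates each reaching 50%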
ERp5 block: inhibitors of human ERp5; ERp5 insulin aggregation, absorbance 650 nm, 90 min; inhibition, % at 9.99 µM; hit rate 0.05% among 350,000;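 active = mean replicate inhibition above about 25%, with every replicate also reaching it, limit read from the data, passing the limit was not always enough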
Target sequence (Q15084 whole entry, looked up): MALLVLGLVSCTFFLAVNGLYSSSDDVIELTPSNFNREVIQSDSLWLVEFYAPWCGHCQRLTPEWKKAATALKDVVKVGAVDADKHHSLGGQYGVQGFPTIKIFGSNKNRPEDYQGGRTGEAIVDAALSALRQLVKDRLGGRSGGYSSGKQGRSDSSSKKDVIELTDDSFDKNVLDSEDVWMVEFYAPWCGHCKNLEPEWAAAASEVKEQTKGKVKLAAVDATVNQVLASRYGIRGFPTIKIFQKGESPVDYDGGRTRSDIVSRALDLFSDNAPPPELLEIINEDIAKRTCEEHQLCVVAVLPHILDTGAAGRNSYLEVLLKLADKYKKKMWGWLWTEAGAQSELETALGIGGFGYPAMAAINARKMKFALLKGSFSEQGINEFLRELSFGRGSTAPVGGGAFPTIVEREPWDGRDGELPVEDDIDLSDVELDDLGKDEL
PDI turbidity: PDI (human) enzyme inhibition; PDI insulin aggregation turbidity, A650, 90 min; hit rate 0.052% among 350,000; inhibition, % at 10 µM; P07237; AID 588391;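 active = mean inhibition across replicates of 30% or more, whatever share of single replicates reach that level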
ALR H2O2 inh: inhibitors of human sulfhydryl oxidase ALR. hit rate 3.8% among 290,000. AID 485317. P55789. inhibition, % (test concentration not listed). purified ALR, DTT oxidation, H2O2 HRP-luminol luminescence;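 active = mean replicate inhibition above about 79%, with every replicate also reaching it, limit read from the data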
Target sequence (P55789 whole entry, looked up): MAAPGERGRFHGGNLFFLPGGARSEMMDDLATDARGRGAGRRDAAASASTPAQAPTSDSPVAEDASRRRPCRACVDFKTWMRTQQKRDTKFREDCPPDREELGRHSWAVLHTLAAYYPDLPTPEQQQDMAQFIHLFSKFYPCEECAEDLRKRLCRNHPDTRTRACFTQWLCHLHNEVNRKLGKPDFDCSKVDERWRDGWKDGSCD
NRP1-CendR mod: NRP-1/CendR interaction modulation. O14786. FAM-RPARPAR peptide binding to NRP-1, fluorescence polarization. inhibition, % at 25 µM. hit rate 0.85% among 360,000;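 active = inhibition or corrected inhibition above about 18%, plus a signal ratio from 0.5 to 1.5, limit read from the data, passing the limit was not always enough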
Large screens that a line does not name were inactive.

N#CC(C#N)=NNc1ccc(-n2ccc(C(F)(F)F)n2)cc1	none
COC(=O)[C@H]1[C@H](CO)[C@H]2Cn3c(ccc(/C=C/c4ccccc4)c3=O)[C@@H]1N2CC1CCCC1	none (no result: PDI turbidity, ALR H2O2 inh, NRP1-CendR mod)
CC=Cc1ccc2n(c1=O)C[C@H]1[C@H](CO)[C@@H](C(=O)OC)[C@@H]2N1CC1CCCC1 (mixture of isomers)	none (no result: PglD DTNB, ARNT TACC3 PPI, PDI turbidity, ALR H2O2 inh, NRP1-CendR mod)
O=C(Cc1ccccc1)N1CCCCN2[C@H](CO)[C@@H](c3ccc(-c4ccccc4)cc3)[C@@H]2C1	none (no result: PDI turbidity, ALR H2O2 inh, NRP1-CendR mod)
O=C(Cc1ccccc1)N1CC2(C1)[C@H](c1ccccc1)[C@@H](CO)N2Cc1cccc(Cl)c1	none (no result: PglD DTNB, ARNT TACC3 PPI, PDI turbidity, ALR H2O2 inh, NRP1-CendR mod)
N#Cc1cccc(-c2ccc([C@@H]3[C@@H](CO)N4CCCCN(C(=O)Cc5cccnc5)C[C@H]34)cc2)c1	none (no result: PDI turbidity, ALR H2O2 inh, NRP1-CendR mod)
CC(Cc1ccccc1)NC(=O)Cc1ccc(N(C)C)cc1 (centres undefined)	ALR H2O2 inh 99 (no result: PglD DTNB)
CCn1c(P(C)(=O)O)nc2ccccc21	none (no result: ERp5 block, ALR H2O2 inh)
Cc1cc(=O)oc2cc3c(cc12)CCCN3	ALR H2O2 inh 93
Cc1ccsc1-c1nc(CSCC(=O)N2CCC3(CC2)OCCO3)c(C)o1	ALR H2O2 inh 99 (no result: ERp5 block)
CCn1c(NN=O)nc2ccccc21	ARNT TACC3 PPI 48.3
CCCCn1c(O)c(C(C)=NCc2cc(OC)cc(OC)c2)c(=O)[nH]c1=O	ARNT TACC3 PPI 26.3 (no result: ERp5 block, ALR H2O2 inh)
CCOc1cccc(N2C(=O)/C(=C/c3ccco3)C(=O)NC2=S)c1	none (no result: ALR H2O2 inh)
COC(=O)C[C@H]1CC[C@@H]2NC[C@@H](O)COC[C@H]2O1	none (no result: PDI turbidity, ALR H2O2 inh, NRP1-CendR mod)
COC(=O)C1=C(c2ccc(Cl)c(C(F)(F)F)c2)C[C@@H]2CC[C@H]1N2C(=O)NCCNC(C)=O	NRP1-CendR mod 24
O=c1[nH]c(=O)n(-c2cccc(F)c2)c(O)c1/C=C1\C=Nc2ccccc21	none (no result: ARNT TACC3 PPI)
CC(C)c1ccc(N=Nc2c(O)[nH]c(=O)[nH]c2=O)cc1	none
Cc1ccccc1NC(=NCCCN1CC1)Nc1ccccc1C	NRP1-CendR mod 40.5 (no result: PglD DTNB, ALR H2O2 inh)
CCC1CN1P(=O)(Oc1ccc(Cl)cc1)N1CC1CC (centres undefined)	NRP1-CendR mod 34 (no result: ALR H2O2 inh)
C=CCN1C(=O)/C(=C/c2cccs2)C(=O)NC1=S	ALR H2O2 inh 96.3 (no result: PglD DTNB, ERp5 block)
O=C(Cc1ccccn1)N1CC2(C1)[C@@H](c1ccccc1)[C@@H](CO)N2Cc1ccccn1	none (no result: PglD DTNB, ARNT TACC3 PPI, PDI turbidity, ALR H2O2 inh, NRP1-CendR mod)
C[C@]12CC[C@H](O)CC1=CC(=O)C1C2CC[C@]2(C)C(=O)[C@H](O)CC12 (some centres undefined)	NRP1-CendR mod 19.4
CN1Cc2cccnc2N(C)Cc2cc(Cl)ccc21	ALR H2O2 inh 99
O=c1c2ccccc2[nH]c(=S)n1-c1ccc2c(c1)OCO2	none (no result: ERp5 block)
O=c1[nH]c(=S)[nH]c(O)c1N=Nc1ccc(SC(F)F)cc1	ALR H2O2 inh 98
COc1cccc(-c2ccc([C@@H]3[C@H]4CN(C(=O)Cc5ccncc5)CCCCN4[C@H]3CO)cc2)c1	none (no result: ARNT TACC3 PPI, PDI turbidity, ALR H2O2 inh, NRP1-CendR mod)
C[C@@H]1CN([C@@H](C)CO)C(=O)CCCn2cc(nn2)CO[C@@H]1CN(C)C(=O)Oc1ccc2ccccc2c1	none (no result: PDI turbidity, ALR H2O2 inh, NRP1-CendR mod)
CCCNC(=O)N1[C@H]2CC[C@@H]1C(C(=O)OC)=C(c1ccc(F)cc1F)C2	NRP1-CendR mod 32
CN1C[C@H](CO)C=C2c3cccc4[nH]cc(c34)C[C@H]21	NRP1-CendR mod 46 (no result: PDI turbidity)
Cc1ccccc1-c1ccc([C@H]2[C@@H](CO)N3CCCCN(C(=O)Cc4ccccn4)C[C@H]23)cc1	none (no result: PDI turbidity, ALR H2O2 inh, NRP1-CendR mod)
Cc1ccc(Cn2cc(C=O)c(-c3ccc(C)cc3)n2)cc1	ALR H2O2 inh 90 (no result: PglD DTNB)
Cc1cc(C)n(-c2ccc(NN=C(C#N)C#N)cc2)n1	ALR H2O2 inh 98
CCN(CC)c1ccc(/C=C/[N+](=O)[O-])cc1	ALR H2O2 inh 98.5 (no result: ARNT TACC3 PPI)
COc1ccc(-c2ccc([C@@H]3[C@@H](CO)N4CCCCN(C(=O)Cc5ccccc5)C[C@@H]34)cc2)cc1	none (no result: ERp5 block, PDI turbidity, ALR H2O2 inh, NRP1-CendR mod)
CN(C)c1ccc([N+](=O)[O-])c([N+](=O)[O-])c1	NRP1-CendR mod 29 (no result: ALR H2O2 inh)
O=C(Cc1cccnc1)N1CCCCN2[C@H](CO)[C@@H](c3ccc(C#CC4CC4)cc3)[C@@H]2C1	none (no result: ARNT TACC3 PPI, PDI turbidity, ALR H2O2 inh, NRP1-CendR mod)
COC(=O)[C@@H]1[C@@H](CO)[C@@H]2Cn3c(ccc(-c4cccc(OC)c4)c3=O)[C@H]1N2C(=O)c1ccccc1F	none (no result: PDI turbidity, ALR H2O2 inh, NRP1-CendR mod)
COC(=O)[C@H]1[C@H](CO)[C@H]2Cn3c(ccc(-c4ccncc4)c3=O)[C@@H]1N2S(=O)(=O)c1ccccc1F	none (no result: PDI turbidity, ALR H2O2 inh, NRP1-CendR mod)
CCOc1ccc2nc(N=Nc3c(O)[nH]c(=S)[nH]c3=O)sc2c1	ALR H2O2 inh 96.3 (no result: PglD DTNB)
CC(=O)Nc1ccc(C(=O)OCC(=O)Nc2ccc(Cl)cc2C(=O)c2ccccc2)cc1	none (no result: PglD DTNB, ERp5 block)
O=C(Cc1cccnc1)N1CCCCN2[C@@H](CO)[C@@H](c3ccc(/C=C/c4ccccc4)cc3)[C@@H]2C1	none (no result: PDI turbidity, ALR H2O2 inh, NRP1-CendR mod)
COc1cc2c(cc1OC)-c1c(OC)c(OC)cc3c1C(C2)N(C)CC3 (centres undefined)	none (no result: PDI turbidity)
CN(C)c1ccc([P+](=O)c2ccc(N(C)C)cc2)cc1	none (no result: PglD DTNB)
Cc1cc(O)c2c(C)c(CC(=O)N3C[C@H]4C[C@@H](C3)c3cccc(=O)n3C4)c(=O)oc2c1	ALR H2O2 inh 85.2 (no result: PDI turbidity)
Cc1[nH]c2ccccc2c1C1=CCNCC1	ALR H2O2 inh 94
O=C1NC(=O)N(Cc2ccccc2)C(=O)/C1=C/C=C/c1ccco1	ALR H2O2 inh 98 (no result: PglD DTNB)
O=C1NC(=O)N(c2ccccc2F)C(=O)/C1=C/c1ccc(Sc2nc3ccccc3[nH]2)o1	ALR H2O2 inh 97.6 (no result: ARNT TACC3 PPI)
COC(=O)C1=C(c2ccc(F)cc2OCc2ccccc2)C[C@@H]2CC[C@H]1N2C(=O)N1CCCC1	NRP1-CendR mod 27
CC(=O)Nc1ccccc1OP1(=O)COc2ccccc2OC1	ALR H2O2 inh 81
Nc1cc(Cl)c2nonc2c1[N+](=O)[O-]	ALR H2O2 inh 97 (no result: PglD DTNB, ERp5 block)
O=C(Cc1ccccc1)N1CCCCN2[C@@H](CO)[C@H](c3ccc(-c4ccccc4)cc3)[C@@H]2C1	none (no result: PDI turbidity, ALR H2O2 inh, NRP1-CendR mod)
O=C(Cc1cccnc1)N1CCCCN2[C@H](CO)[C@@H](c3ccc(C#CC4CCCC4)cc3)[C@H]2C1	none (no result: PDI turbidity, ALR H2O2 inh, NRP1-CendR mod)
CC(=O)N1[C@@H]2c3ccc(-c4cccc(C(=O)N(C)C)c4)c(=O)n3C[C@H]1[C@H](CO)[C@H]2C(=O)O	none (no result: PglD DTNB, ARNT TACC3 PPI, PDI turbidity, ALR H2O2 inh, NRP1-CendR mod)
O=c1c2ccccc2nc(-c2ccco2)n1-c1ccccn1	NRP1-CendR mod 32 (no result: ERp5 block, ALR H2O2 inh)
Cn1c(O)c(C(c2ccccn2)c2c(O)n(C)c(=S)n(C)c2=O)c(=O)n(C)c1=S	none (no result: PglD DTNB, ERp5 block, ALR H2O2 inh)
CCCCC1(CN2CCCC2=O)C(=O)NC(=O)NC1=O	NRP1-CendR mod 23 (no result: ARNT TACC3 PPI, ERp5 block)
COc1cc2c(cc1O)C[C@H]1NCCc3cc4c(c-2c31)OCO4	ARNT TACC3 PPI 52 (no result: ALR H2O2 inh)
O=C1NC(=O)N(c2ccccc2)C(=O)/C1=C/c1ccc(Sc2ccccc2)o1	ALR H2O2 inh 96.8 (no result: PglD DTNB, ERp5 block)
COC(=O)C1=C(c2cccc(C#N)c2)C[C@@H]2CC[C@H]1N2C(=O)N1CCC(O)CC1	NRP1-CendR mod 25
O=C1CC(c2cccnc2)=NN1c1ccc(Cl)cc1Cl	none (no result: PglD DTNB)
COc1ccc(CN2C(=O)NC(=O)/C(=C\c3ccco3)C2=O)cc1	none

Source: PubChem
